According to PubChem BioAssay (EPA / NIEHS):
Results filed as inconclusive are left out. The source made the active and inactive calls. The calls were made as follows: active = hit-call score of the fitted dose curve at least 0.9, where 1 is the maximum; inconclusive = response in the unintended direction; inactive = score below 0.9.

How the values were obtained:
[1] = system: rat Monoamine Oxidase, MAO-A, Peripheral (MAOAP), gene 29253; assay: NVS_ENZ_rMAOAP: NovaScreen (NVS) Enzymatic Assay for rat Monoamine Oxidase, MAO-A, Peripheral (MAOAP) (AID 2283237)
How it was run: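 Rat liver mitochondrial membranes served as the MAO-A source, with enzyme activity measured by radiometric scintillation counting 1.17 hours after dosing. Loss of signal was fitted against DMSO; primary screen used 25 uM in duplicate, follow-up used concentration series.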

[2] = system: rat Monoamine Oxidase, MAO-A, Central (MAOAC), gene 29253; assay: NVS_ENZ_rMAOAC: NovaScreen (NVS) Enzymatic Assay for rat Monoamine Oxidase, MAO-A, Central (MAOAC) (AID 2283243);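 also: potency refers to inhibition seen as signal drop below DMSO baseline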
How it was run: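 Rat brain tissue extract used as enzyme source in a cell-free radiometric assay, read by scintillation counting 1.5 hours after dosing. Loss of signal relative to DMSO baseline scored; primary screen at 25 uM in duplicate, actives followed up in concentration series.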

[3] = biological target: rat Constitutive Nitric Oxide Synthase (CNOS), Nos1 (gene 24598) (UniProt P29476); assay: NVS_ENZ_rCNOS: NovaScreen (NVS) Enzymatic Assay for rat Constitutive Nitric Oxide Synthase (CNOS) (AID 2283236)
How it was run: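 Enzyme activity in rat brain membrane preparation, read 1 h after dosing by filter-based radiometric scintillation counting. Primary screen in duplicate at 25 uM; actives (e.g., ≥30% inhibition) then run in concentration-response up to 50 uM.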

[4] = biological target: rat Monoamine Oxidase, MAO-B, Peripheral (MAOBP), Maob (gene 25750) (UniProt P19643); assay: NVS_ENZ_rMAOBP: NovaScreen (NVS) Enzymatic Assay for rat Monoamine Oxidase, MAO-B, Peripheral (MAOBP) (AID 2283242)
[5] = system: guinea pig Leukotriene B4 Receptor (LTB4), gene 100379538; assay: NVS_GPCR_gLTB4: NovaScreen (NVS) G Protein-Coupled Receptor Assay for guinea pig Leukotriene B4 Receptor (LTB4) (AID 2283247)
How it was run: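 Radioligand displacement on guinea pig spleen membranes, filter-based scintillation counting 2 h after dosing. Primary duplicate single point at 25 uM; hits over threshold (e.g. 30% inhibition) run in concentration-response up to 50 uM, DMSO baseline.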

[6] = biological target: rat Catechol-O-Methyl Transferase (COMT), Comt (gene 24267) (UniProt P22734); assay: NVS_ENZ_rCOMT: NovaScreen (NVS) Enzymatic Assay for rat Catechol-O-Methyl Transferase (COMT) (AID 2283235)
How it was run: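 Cell-free enzyme activity with protein extracted from rat dorsal striatum, measured by HPLC with absorbance detection. Compounds screened at 25 uM in duplicate; actives then run in concentration-response up to 50 uM, loss of signal versus DMSO.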

[7] = biological target: rat Monoamine Oxidase, MAO-B, Central (MAOBC), Maob (gene 25750) (UniProt P19643); assay: NVS_ENZ_rMAOBC: NovaScreen (NVS) Enzymatic Assay for rat Monoamine Oxidase, MAO-B, Central (MAOBC) (AID 2283238)
How it was run: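 MAO-B activity in rat brain tissue preparation, cell-free, measured radiometrically by scintillation counting 1.17 h after dosing. Screened in duplicate at 25 uM; actives then in concentration-response up to 50 uM. Loss of signal versus DMSO scored.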

[8] = system: bovine Histamine 1 Receptor (H1), gene 281231; assay: NVS_GPCR_bH1: NovaScreen (NVS) G Protein-Coupled Receptor Assay for bovine Histamine 1 Receptor (H1) (AID 2283246)
How it was run: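 Radioligand displacement on bovine cerebellar membranes, 1 h after dosing, filter-based scintillation read-out; loss of signal vs DMSO. Duplicate single-concentration screen at 25 uM, then concentration-response up to 50 uM for hits.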

[9] = NVS_GPCR_bNPY_NonSelective: NovaScreen (NVS) G Protein-Coupled Receptor Assay for bovine Neuropeptide Y (NPY) Receptor, Non-selective Binding (AID 2283245)
How it was run: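 Bovine hippocampal membranes incubated 1 hour with radioligand and test chemical. Bound ligand measured by filter-based scintillation counting. Single-concentration screen at 25 uM in duplicate, then concentration-response up to 50 uM.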

Sequence of rat Monoamine Oxidase, MAO-B, Peripheral (MAOBP), Maob (gene 25750) (P19643 whole entry, looked up): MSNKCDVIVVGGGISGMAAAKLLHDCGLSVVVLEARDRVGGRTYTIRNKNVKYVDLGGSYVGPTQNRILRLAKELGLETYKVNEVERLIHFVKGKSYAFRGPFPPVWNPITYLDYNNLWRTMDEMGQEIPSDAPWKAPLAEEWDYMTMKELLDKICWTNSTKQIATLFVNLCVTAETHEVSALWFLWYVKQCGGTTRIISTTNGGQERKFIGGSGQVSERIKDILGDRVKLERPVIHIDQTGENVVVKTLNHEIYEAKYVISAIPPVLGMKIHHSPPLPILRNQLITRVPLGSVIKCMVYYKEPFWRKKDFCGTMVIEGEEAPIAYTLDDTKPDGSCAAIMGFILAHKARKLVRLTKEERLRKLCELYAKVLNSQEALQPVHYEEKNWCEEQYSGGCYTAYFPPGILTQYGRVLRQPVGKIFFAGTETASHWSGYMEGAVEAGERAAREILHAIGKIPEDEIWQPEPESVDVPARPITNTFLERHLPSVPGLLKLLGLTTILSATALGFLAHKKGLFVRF
Sequence of rat Catechol-O-Methyl Transferase (COMT), Comt (gene 24267) (P22734 whole entry, looked up): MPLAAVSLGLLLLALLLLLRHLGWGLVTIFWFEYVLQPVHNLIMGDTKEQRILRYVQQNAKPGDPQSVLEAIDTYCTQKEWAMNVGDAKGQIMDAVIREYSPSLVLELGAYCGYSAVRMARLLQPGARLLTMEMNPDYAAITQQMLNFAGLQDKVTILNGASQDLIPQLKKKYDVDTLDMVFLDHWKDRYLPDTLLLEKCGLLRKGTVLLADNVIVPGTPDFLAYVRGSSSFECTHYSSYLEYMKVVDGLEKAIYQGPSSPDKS
Sequence of rat Constitutive Nitric Oxide Synthase (CNOS), Nos1 (gene 24598) (P29476 whole entry, looked up): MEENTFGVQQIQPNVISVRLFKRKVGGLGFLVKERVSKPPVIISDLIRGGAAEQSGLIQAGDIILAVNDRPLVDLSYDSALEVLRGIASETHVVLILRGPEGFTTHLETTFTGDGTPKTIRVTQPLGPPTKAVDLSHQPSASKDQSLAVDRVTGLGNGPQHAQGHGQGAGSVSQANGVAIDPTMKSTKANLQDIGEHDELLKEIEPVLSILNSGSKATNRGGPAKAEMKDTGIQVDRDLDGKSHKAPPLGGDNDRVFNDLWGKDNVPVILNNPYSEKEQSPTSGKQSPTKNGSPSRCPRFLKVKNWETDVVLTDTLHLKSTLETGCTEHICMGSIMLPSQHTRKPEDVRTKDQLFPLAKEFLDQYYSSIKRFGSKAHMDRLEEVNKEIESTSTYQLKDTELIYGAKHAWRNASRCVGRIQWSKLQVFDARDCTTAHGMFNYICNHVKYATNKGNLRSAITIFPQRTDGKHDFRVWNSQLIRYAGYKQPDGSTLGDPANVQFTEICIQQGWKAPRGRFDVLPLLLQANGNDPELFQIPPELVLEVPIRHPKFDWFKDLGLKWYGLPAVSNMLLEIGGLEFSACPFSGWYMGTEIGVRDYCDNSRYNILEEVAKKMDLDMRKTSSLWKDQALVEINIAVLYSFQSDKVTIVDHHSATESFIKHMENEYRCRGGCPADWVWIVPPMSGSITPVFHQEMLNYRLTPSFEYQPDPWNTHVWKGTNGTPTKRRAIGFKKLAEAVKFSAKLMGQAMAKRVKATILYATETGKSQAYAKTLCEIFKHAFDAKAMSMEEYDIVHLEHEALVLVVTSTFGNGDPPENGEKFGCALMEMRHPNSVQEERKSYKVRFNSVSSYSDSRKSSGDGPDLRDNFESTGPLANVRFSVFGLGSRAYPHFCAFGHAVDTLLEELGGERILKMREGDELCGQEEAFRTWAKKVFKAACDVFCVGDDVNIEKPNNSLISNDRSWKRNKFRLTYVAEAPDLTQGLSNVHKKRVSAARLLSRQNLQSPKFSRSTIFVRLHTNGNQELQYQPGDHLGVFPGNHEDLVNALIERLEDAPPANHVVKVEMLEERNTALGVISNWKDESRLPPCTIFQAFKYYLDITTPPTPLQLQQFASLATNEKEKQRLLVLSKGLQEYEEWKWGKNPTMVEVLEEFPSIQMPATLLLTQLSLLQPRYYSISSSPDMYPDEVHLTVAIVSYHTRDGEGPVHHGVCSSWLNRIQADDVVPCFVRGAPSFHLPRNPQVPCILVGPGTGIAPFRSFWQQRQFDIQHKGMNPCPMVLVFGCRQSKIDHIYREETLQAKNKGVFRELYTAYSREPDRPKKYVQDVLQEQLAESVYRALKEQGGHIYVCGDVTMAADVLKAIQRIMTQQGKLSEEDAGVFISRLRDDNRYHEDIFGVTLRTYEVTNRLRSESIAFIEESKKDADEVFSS
Sequence of rat Monoamine Oxidase, MAO-B, Central (MAOBC), Maob (gene 25750) (P19643 whole entry, looked up): as the sequence (P19643 whole entry, looked up) above

Nc1ccc([N+](=O)[O-])cc1
AC50 [1]: 16.7 µM (active)
AC50 [2]: 36.3 µM (active)

CCCCOC(=O)c1ccccc1C(=O)OCc1ccccc1
outcome [3]: inactive

CO[C@@H]1[C@H](OC(=O)NC(=O)CCl)CC[C@]2(CO2)[C@H]1[C@@]1(C)O[C@@H]1CC=C(C)C
outcome [4]: inactive

Nc1ccc(Cc2ccc(N)cc2)cc1
AC50 [5]: 2.83 µM (active)

C=CCc1ccc2c(c1)OCO2
outcome [3]: inactive

Cc1cc(N=Nc2ccccc2C)ccc1N
AC50 [6]: 0.643 µM (active)
AC50 [7]: 25 µM (active)
outcome [4]: inactive
outcome [8]: inactive

O=C(Nc1ccccc1)c1ccccc1I
outcome [9]: inactive

C[C@]12C=CC3=C4CCC(=O)C=C4CC[C@H]3[C@@H]1CC[C@@H]2O
outcome [8]: inactive
AC50 [5]: 2.88 µM (active)

Oc1ccc2ccc3cccc4ccc1c2c34
AC50 [6]: 25 µM (active)
AC50 [1]: 1.18 µM (active)
AC50 [2]: 0.255 µM (active)

Nc1cc(Cl)cc(C(=O)O)c1Cl
outcome [4]: inactive

Nc1ccc(Oc2ccc(N)cc2)cc1
AC50 [2]: 11.3 µM (active)
